High-throughput results (PubChem)
DT40 TDP1 CPT – growth inhibition of DT40 Tdp1-/-;hTDP1 cells with camptothecin (screen for TDP1 inhibitors). chicken DT40 Tdp1-/-;hTDP1 cells + 20 nM CPT, ATP luminescence, 48 h. Potency, µM (titrated, usually from 46.2 µM), for the others: top-dose activity change, negative = growth inhibition, hits mostly inhibitors. 420,000 compounds, 12% hits; note: potency is the fitted concentration of half-maximal effect; nearly all actives have a fitted effect of over 55% in size
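Cell growth measured by CellTiter-Glo luminescence after a minimum 48 h, 37 C compound exposure with 20 nM CPT in Tdp1-knockout DT40 cells stably expressing hTDP1, seeded 400/well; qHTS titration format.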
DT40 TDP1 no CPT – qHTS for Inhibitors of human tyrosyl-DNA phosphodiesterase 1 (TDP1): qHTS in cells in absence of CPT | AID 686978, 2013 | 420,000 compounds, 15% hits | DT40 Tdp1-/- hTDP1 cells, no CPT, ATP luminescence, 48 h | Potency, µM (doses to about 46.2 µM), for the others: at the highest dose activity change, negative = growth inhibition, most hits filed as inhibitors; note: potency is the fitted concentration of half-maximal effect; nearly all actives have a fitted effect of over 55% in size
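Seeded 400 DT40-hTDP1 cells/well (vehicle DMSO, no 20 nM CPT); pinned compounds; ≥48 hr at 37 °C; CellTiter-Glo luminescence as viability measure.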
Giardia kill – Giardia lamblia killing | Giardia lamblia trophozoite viability | activity change, % at 7.66 µM, hits read low | 340,000 compounds, 0.15% hits | AID 540267; in the data active = activity change below about -80%; inconclusive = between about -30% and that limit;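 note: parasites exposed to compound for two days anaerobically before the ATP read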
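Luminescence from cellular ATP indicates surviving trophozoites (100 cells/well) following 48 hrs anaerobic compound treatment at 37 deg C; signal develops 15-30 min at room temperature.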
TDP1 block – inhibitors of human tyrosyl-DNA phosphodiesterase TDP1 | Potency, µM (highest dose often 130 µM), for the others: at the top dose activity change, negative = inhibition, most hits filed as inhibitors | Q9NUW8 | 350,000 compounds, 0.28% hits | recombinant TDP1, AlphaScreen DNA substrate cleavage; note: potency is the fitted concentration of half-maximal effect; nearly all actives have a fitted effect of over 40% in size
Target sequence (Q9NUW8 whole entry, looked up): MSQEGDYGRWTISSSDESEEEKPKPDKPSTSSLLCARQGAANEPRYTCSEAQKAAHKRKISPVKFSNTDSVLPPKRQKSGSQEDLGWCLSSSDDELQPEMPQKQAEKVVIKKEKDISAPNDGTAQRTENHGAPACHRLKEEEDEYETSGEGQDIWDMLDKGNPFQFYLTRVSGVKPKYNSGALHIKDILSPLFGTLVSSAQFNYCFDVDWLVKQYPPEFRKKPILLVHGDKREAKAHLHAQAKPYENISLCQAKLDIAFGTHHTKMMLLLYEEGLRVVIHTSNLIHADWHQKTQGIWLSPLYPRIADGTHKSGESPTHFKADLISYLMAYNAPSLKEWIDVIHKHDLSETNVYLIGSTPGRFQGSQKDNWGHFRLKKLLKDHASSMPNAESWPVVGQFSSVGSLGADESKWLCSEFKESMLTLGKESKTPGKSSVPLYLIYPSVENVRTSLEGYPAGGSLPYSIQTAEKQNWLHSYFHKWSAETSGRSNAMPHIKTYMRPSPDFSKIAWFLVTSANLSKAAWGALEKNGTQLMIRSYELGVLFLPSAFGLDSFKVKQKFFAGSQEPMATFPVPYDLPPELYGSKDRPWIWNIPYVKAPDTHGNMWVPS
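E. coli-derived human Tdp1, 1 nM final. Cpd preinc 15 min RT; substrate 15 nM final, 5 min RT; AS bead mix 10 ug/ml final, 10 min RT. Signal loss = tyrosine-FITC cleavage. No-enzyme wells = max signal.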
ELG1 DNA repair – blocks ELG1-dependent DNA repair in HEK293T cells; HEK293T ELG1-luciferase reporter, luminescence, 16 h; DNA damage induced by 5-fluorouridine; Potency, µM (top dose mostly 46.1 µM), for inactives: at the top dose activity change, negative = inhibition, most hits filed as inhibitors; 330,000 compounds, 2.3% hits; note: potency is the fitted concentration of half-maximal effect; nearly all actives have a fitted effect of over 55% in size
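In this reporter screen, reduction of luminescence relative to DMSO vehicle indicated activity. Compounds and 5-fluorouridine were added together to 2,000 cells per well, incubated for 16 hr at 37 °C, then developed with ONE-Glo.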
IL-1B inflam inh – blocks inflammasome-driven IL-1 beta release; THP-1 LPS/ATP IL-1B secretion, AlphaLISA, 16 h; stronger effect = lower value; 360,000 compounds, 4.7% hits; AID 743279; activity change, % at 57.5 µM; in the data active = activity change below about -50%; inconclusive = mostly about -30% to -49%
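Secreted IL-1B measured by AlphaLISA bead assay after 16 h compound exposure of THP-1 cells; compounds (final up to 57.5 uM) added 1 h before LPS (250 ng/mL) and ATP (1.25 mM) stimulation; lower signal means less secretion.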
* marks the source's active call; other numbers are inactive results; ? = inconclusive; . = no result shown; [ ] = remark or other dose. Most compounds without a hit are left out; they make up all but 19% or so of the library. Unless noted, calls come from the whole dose curve; as a rule, active = well fitted curve in the direction sought with a large enough effect; inconclusive = small, poorly fitted or top-dose-only effect, or another doubt; inactive = no such curve, though single readings can be large; an effect the other way counts as inactive or inconclusive. % is set by controls: 0 for no effect and ±100 for the full control effect.

SMILES	DT40 TDP1 CPT	DT40 TDP1 no CPT	Giardia kill	TDP1 block	ELG1 DNA repair	IL-1B inflam inh
CCn1c(=O)c2cc(C(=O)NCc3cc(OC)ccc3OC)sc2c2ccccc21	?	?	.	6.9%	.	.
O=C(c1ccc(Cl)c(S(=O)(=O)N2CCCCCC2)c1)N1CCCCC1	-23.5%	-18.2%	16.1	4.5%	-4.4%	62.6
CCOC(=O)C1CCN(C(=O)c2cc3c(s2)-c2ccccc2OC3)CC1	14.6µM*	?	-5.6	.	?	22.3
Cc1cnc(C)c(-c2cccc3c2OC(CNC(=O)C[C@@H]2C[C@@H](C)NC(=S)N2)C3)n1 (some centres undefined)	1.6%[9.04 µM]	0.1%	.	.	.	.
COc1ccc(/C=C2\SC(=S)N(CCCC(=O)Nc3ccc(O)cc3)C2=O)cc1	?	?	11.9	.	?	-58.8*
CCCn1c(SCC(=O)c2ccc3c(c2)NC(=O)CO3)nc2ccccc21	10.3µM*	9.2µM*	0.8	3.4%	9.9%	29.8
CC(C)(C)NC(=O)C(c1ccc(F)cc1)N(Cc1ccccc1Cl)C(=O)c1ccn[nH]1 (centres undefined)	?	?	?	2.6%	12.7%	0.2
CN(C)CCCNc1nc2cc(-c3cccc(Cl)c3)sc2c(=O)n1C	?	?	.	.	.	-24.8
Cc1cc(Br)ccc1NC(=O)c1c(C)oc2ncnc(N3CCCCC3)c12	16.4µM*	16.4µM*	.	5.3%	.	.
COc1ccc(-c2cnc3n2CCCCC3)cc1	?	23.1µM*	-14.4	.	-0.4%	-13.5
CC1CCC(NC(=O)C(C)N2C(=O)C3CCCCC3C2=O)CC1 (centres undefined)	5.1%	2.9%	11.5	-2.0%[56.1 µM]	29.3%	7.7
O=C(CN1CCN(S(=O)(=O)c2ccc(Cl)cc2)CC1)c1ccc(O)c(O)c1	11.6µM*	8.2µM*	13.3	0.4%	-3.0%	44.8
CSc1ccc(C(=O)C2CCCN(C(=O)c3cc(C)n(C)n3)C2)cc1 (centres undefined)	?	?	-2.5	4.5%	?	15.5
CC(=O)Nc1ccc2nc3c(=O)n(C)c(=O)n(C)c3nc2c1C	3.0%	5.5%	.	-0.9%	.	.
COCCn1c(=NC(=O)c2ccc(S(=O)(=O)N3CCc4ccccc4C3)cc2)sc2cc(S(N)(=O)=O)ccc21	?	?	-5.9	10.5%	3.1%	101.6
Cc1cc(NC(=O)CCS(=O)(=O)c2nc(-c3ccccc3)cc(C(F)(F)F)n2)no1	1.64µM*	1.84µM*	-7.4	4.2%	?	-120.9*
Cc1ccc(C)c(Nc2nn3c(=O)c4ccc(C(=O)NCc5ccccc5)cc4nc3s2)c1	5.17µM*	7.31µM*	.	5.6%	.	.
Cc1ccc(NC(=O)Cc2csc(C)n2)c(C)c1	5.2%	-10.7%	.	4.7%	.	.
CCOC(=O)N1CCN(C(=O)C[C@@H]2C[C@@]3(C(=O)OC)CC(C)(C)CC=C3N(Cc3ccc4c(c3)OCO4)C2=O)CC1	11.6µM*	18.4µM*	.	.	.	-1.9
O=C1NC[C@@H](CCCCN2C[C@H](Cc3ccc(O)cc3)N(Cc3ccccc3)C(=O)C2=O)N(CCc2ccc(O)cc2)C1=O	-3.0%	-11.3%	.	.	.	-1.1
COc1ccc([N+](=O)[O-])c(O)c1C(C)=O	13.0%	-2.7%	-0.1	.	.	8.4
OC(c1ccccn1)c1c[nH]c2ccccc12 (centres undefined)	-9.6%	-21.0%	-6.5	7.8%	-5.2%	-0.8
COc1ccc2c(c1)CCc1c(C(=O)Nc3c(C)nn(Cc4ccccc4)c3C)noc1-2	9.2µM*	9.2µM*	-5.4	2.7%	13µM*	?
CCCCNC(=O)c1cc2n(n1)CCCN(Cc1ccc(C)cc1)C2=O	?	?	.	6.2%	.	.
Cc1ccc(NC(=O)c2ccc(-n3nncc3-c3ccccc3)cc2)cc1	?	15.8µM*	2.0	0.7%	.	.
SMILES	DT40 TDP1 CPT	DT40 TDP1 no CPT	Giardia kill	TDP1 block	ELG1 DNA repair	IL-1B inflam inh
O=C(NCCN1CCOCC1)NC1(C(F)(F)F)Oc2ccc(Cl)cc2O1 (centres undefined)	?	13µM*	2.5	1.9%	-19.7%	31.5
Cc1cccc(NC(=O)N2CCc3ccccc3C2)c1C	-11.2%	1.5%	-3.6	2.7%[56.1 µM]	?	-1.9
COc1cccc(N2CCN(c3ncnc4c3c(-c3ccccc3)cn4-c3ccc(F)cc3)CC2)c1	?	?	.	5.2%	.	.
O=C(C[n+]1cc(-c2ccc(Br)cc2)n2c1CCCCC2)c1ccccc1	?	16.4µM*	0.2	4.8%	-10.3%	-55.7*
Cc1ccc(N2C(=O)CSC23C(=O)N(CC(=O)NC2CCCCC2)c2ccccc23)cc1 (centres undefined)	-17.3%	-7.7%	.	4.2%	.	.
Cc1ccc(C2=C(c3ccc([N+](=O)[O-])cc3)C(=O)OC2)cc1C	?	18.4µM*	5.9	5.9%	-29.4%	-2.0
O=[N+]([O-])c1ccccc1C=NNC(=S)NN=Cc1ccccc1[N+](=O)[O-]	6.51µM*	3.26µM*	-12.1	.	.	-7.0
COc1ccccc1N1CCN(C(=O)c2ccc3[nH]c4c(c3c2)CC(C)CC4)CC1 (centres undefined)	16.4µM*	?	-3.4	14.1%	?	-93.6*
O=C(O)c1cc([N+](=O)[O-])c(N2CCCC2)c([N+](=O)[O-])c1	2.5%	11.9%	23.4	0.0%	13.0%	25.6
COC(=O)C(C)N(C(=O)c1ccc(C(=O)c2ccccc2)cc1)c1c(C)cccc1C (centres undefined)	12.6µM*	20µM*	-8.1	7.9%	?	-7.1
Cc1[nH]nc2nc(SCC(=O)NCCC3=CCCCC3)n(-c3ccc(Br)cc3)c(=N)c12	11.6µM*	8.2µM*	30.0	2.7%	8.1%	-3.7
O=C(NCc1ccco1)c1ccc(-c2ccc3nccn3c2)cc1	23.1µM*	?	.	.	.	-100.6*
COc1ccccc1-c1nnc(NC(=O)CCS(=O)(=O)c2ccc(F)cc2)o1	8.2µM*	9.2µM*	.	.	.	-24.2
CC1CCCN(C(C(=O)NC2CCCCC2)c2cc3c(cc2[N+](=O)[O-])OCO3)C1 (centres undefined)	?	?	0.1	2.3%	24.9%	-59.1*
COc1ccc(NC(=O)c2cccc3c(-c4ccc(OC)cc4C)coc23)cc1	?	?	.	.	.	22.5
O=C(CCCSCCCC(=O)NN=Cc1ccccc1)NN=Cc1ccccc1	?	23.1µM*	-8.7	.	.	-2.8
O=C(c1ccoc1)N1CCN(c2cc(-c3ccccc3)nc3cc(-c4ccccc4)nn23)CC1	18.4µM*	16.4µM*	.	.	.	-2.7
